Over roughly 3,700 sequences, “z-score” has its median near 4; the highest 2% begin near 8.4. For the sample, the highest values were picked, then their nearest neighbours and some sequences at random.
Tests used:
PU.1 (IVT) [1] = molecular target: PU.1 (IVT) (UniProt P17947 1-270); assay: protein-binding microarray (PBM); 20 mM HEPES pH 7.9, 100 mM NaCl, 1 mM DTT, 0.2 mg/mL BSA, 0.02% Triton X-100, 2% milk, 0.4 mg/mL salmon testes DNA; 1 h; temperature not stated; high values mean tight binding; conditions: dsDNA, one strand shown
Method in brief: (§1)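 Full-length untagged PU.1 was made by coupled human in vitro transcription/translation. It was bound for 1 h to custom double-stranded DNA microarrays carrying 20-bp genomic sites and single-nucleotide variants, 10 probes per site (5 per orientation). The binding buffer was HEPES pH 7.9 with 100 mM NaCl, 2% milk and salmon testes DNA. Bound protein was detected with anti-PU.1 and then a fluorescent secondary antibody. Binding is a z-score from scanned fluorescence after linear-regression normalisation.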

PU.1 (IVT) [2] = molecular target: PU.1 (IVT) (UniProt P17947 1-270); assay: as above; conditions: dsDNA, one strand shown; remark: listed apart in the source
Method in brief: as §1

Sequence	binding signal (PU.1 (IVT) [1]) [z-score]	binding signal (PU.1 (IVT) [2]) [z-score]
GCCTAGCACACAAAGAGGAAGTCCCATTTGTGCTAGGTCTTGATTCGCTTGACGCTGCTG		7.29
GCCTAGCACAAAAAGAGGAAGTGGTTGTCGTGCTAGGTCTTGATTCGCTTGACGCTGCTG		8.71
GCCTAGCACAGCATGAGGAAGTGTCAGATGTGCTAGGTCTTGATTCGCTTGACGCTGCTG	4.45	
GCCTAGCACGAAAGAGGGAAGTGGGCATAGTGCTAGGTCTTGATTCGCTTGACGCTGCTG		4.48
GCCTAGCACAAAAAGAGGAAGTGCTTTTCGTGCTAGGTCTTGATTCGCTTGACGCTGCTG		8.49
GCCTAGCACTTACACAGGAAGTGCTGGCAGTGCTAGGTCTTGATTCGCTTGACGCTGCTG	2.14	
GCCTAGCACAATATGAGGAAGTGCTCTAGGTGCTAGGTCTTGATTCGCTTGACGCTGCTG	6.67	
GCCTAGCACGATTTGAGGAAATGAAACTTGTGCTAGGTCTTGATTCGCTTGACGCTGCTG	3.79	
GCCTAGCACCAGAAAAGGAAGTAAGCCACGTGCTAGGTCTTGATTCGCTTGACGCTGCTG		3.98
GCCTAGCACAACAAGAGGAAGTGGCTTTCGTGCTAGGTCTTGATTCGCTTGACGCTGCTG		5.51
GCCTAGCACAAAAAAAGGAAGTGGTGGTTGTGCTAGGTCTTGATTCGCTTGACGCTGCTG		6.87
GCCTAGCACAAAAAGAGGAAGAGAGAAAAGTGCTAGGTCTTGATTCGCTTGACGCTGCTG	5.63	
GCCTAGCACAAAAAGAGGAAGAGGAATAGGTGCTAGGTCTTGATTCGCTTGACGCTGCTG	5.98	
GCCTAGCACAAAAAGAGGAAGTCGTTTTCGTGCTAGGTCTTGATTCGCTTGACGCTGCTG		8.57
GCCTAGCACCAAATGAGGAATTGATGCGGGTGCTAGGTCTTGATTCGCTTGACGCTGCTG	2.8	
GCCTAGCACAAAAACAGGAAGTCCTATTCGTGCTAGGTCTTGATTCGCTTGACGCTGCTG		7.91
GCCTAGCACAAAAATAGGAAATGAAAGTAGTGCTAGGTCTTGATTCGCTTGACGCTGCTG	3	
GCCTAGCACAAAAAGAGGAAGTGACTCACGTGCTAGGTCTTGATTCGCTTGACGCTGCTG		8.49
GCCTAGCACAAAAAGAGGAAGAGAAACTTGTGCTAGGTCTTGATTCGCTTGACGCTGCTG		6.04
GCCTAGCACAAAAAAAGGAAGTACAGTAAGTGCTAGGTCTTGATTCGCTTGACGCTGCTG		6.54

Sequence	binding signal (PU.1 (IVT) [1]) [z-score]	binding signal (PU.1 (IVT) [2]) [z-score]
GCCTAGCACGCAAAGAGGAAGTGACTCAAGTGCTAGGTCTTGATTCGCTTGACGCTGCTG		6.81
GCCTAGCACAAAATGAGGAAGTCATTCTTGTGCTAGGTCTTGATTCGCTTGACGCTGCTG		8.35
GCCTAGCACCAAAAGAGGAAGTCATTTATGTGCTAGGTCTTGATTCGCTTGACGCTGCTG		8.11
GCCTAGCACGAAAGGAGGAAGTGAAACTGGTGCTAGGTCTTGATTCGCTTGACGCTGCTG	6.19	
GCCTAGCACAAAAAGAGGAAGTCTTTTATGTGCTAGGTCTTGATTCGCTTGACGCTGCTG		8.71
GCCTAGCACAAAAAAAGGAAGTCAAAGTCGTGCTAGGTCTTGATTCGCTTGACGCTGCTG		6.75
GCCTAGCACAAAAAGAGGAAGTGCTACTTGTGCTAGGTCTTGATTCGCTTGACGCTGCTG		8.88
GCCTAGCACAAAAGAGGGAAGTGACATTCGTGCTAGGTCTTGATTCGCTTGACGCTGCTG	5.89	
GCCTAGCACAAAAAGAGGAAGTACATTAAGTGCTAGGTCTTGATTCGCTTGACGCTGCTG		8.68
GCCTAGCACAAAAAGAGGAAGTCCTATTTGTGCTAGGTCTTGATTCGCTTGACGCTGCTG		8.54
GCCTAGCACAAAAAGGGGAAGTCATCTATGTGCTAGGTCTTGATTCGCTTGACGCTGCTG		8.05
GCCTAGCACAAAAGAAGGAAGTGGTTTATGTGCTAGGTCTTGATTCGCTTGACGCTGCTG	6.15	
GCCTAGCACGCAGGGAGGAAGTGGGGAAGGTGCTAGGTCTTGATTCGCTTGACGCTGCTG	3.42	
GCCTAGCACAAAAAGAGGAAGTCATTCTTGTGCTAGGTCTTGATTCGCTTGACGCTGCTG		8.71
GCCTAGCACAAAAAGAGGAAGAGGCGCTTGTGCTAGGTCTTGATTCGCTTGACGCTGCTG		5.63
GCCTAGCACTGAAAGAGGAACTCTCACATGTGCTAGGTCTTGATTCGCTTGACGCTGCTG		4.89
GCCTAGCACAAAAGGAGGAAGTGGTTACAGTGCTAGGTCTTGATTCGCTTGACGCTGCTG	6.37	
GCCTAGCACAAAAAGAGGAAGTGACTTCAGTGCTAGGTCTTGATTCGCTTGACGCTGCTG		8.34
GCCTAGCACCAAAAAGGGAAGTGCATGCTGTGCTAGGTCTTGATTCGCTTGACGCTGCTG		6.52
GCCTAGCACTTGAAAAGGAAGTGCAACAAGTGCTAGGTCTTGATTCGCTTGACGCTGCTG		2.73
